The values that follow come from PubChem BioAssay (NCATS).

In experiment [1] the target is Lysosomal acid glucosylceramidase (Homo sapiens) (UniProt P04062). Description: Glucocerebrosidase-p2 (AID 348; in the data active means potency below about 10 µM; further: potency means the concentration at half of the fitted maximal effect). The conditions noted are these: purified GBA, blue fluorogenic substrate, 40 min. The method, boiled down: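 Normal human glucocerebrosidase (0.2 nM) with blue fluorogenic substrate (80 uM final) in citrate/phosphate pH 5.9 with 10mM sodium taurocholate, 0.01% tween-20; 40 min RT, NaOH/glycine stop; fluorescence Ex 365/Em 440; AC50 from a titration from 0.6 nM upwards.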

Experiment [2] is described as follows: AP1 Signaling Pathway (AID 357).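 Further: ME-180 reporter cells stimulated with EGF at its EC50 level; on the % scale 0 is the no-effect control and ±100 the full control effect.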 The conditions noted are these: ME-180 AP-1-bla reporter, EGF-induced, beta-lactamase ratio, 5 h; at 7.69 µM (top of the series) unless noted. In a few lines:
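A ratiometric CCF4 readout (405 nm excitation; 460 and 530 nm emission) quantified AP-1-driven beta-lactamase in ME-180 cells after 5 h with compound and EC50 EGF; AC50 values were derived for activators and inhibitors.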

The target in experiment [3] is Cytochrome P450 1A2 (Homo sapiens) (UniProt P05177). Description: p450-cyp1a2 (AID 410; calls by dose curve; further: potency means the concentration at half of the fitted maximal effect;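 on activity change, negative = inhibition: -100% = full effect of reference inhibitor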). The conditions noted are these: recombinant CYP1A2, luciferin-ME demethylation, luminescence; series mostly up to 57 µM. The method, boiled down:
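Read-out is luminescence from luciferin produced by CYP1A2 demethylation of Luciferin-ME (100uM, at Km). Detection reagent stopped the 60 min NADPH-dependent reaction; signals were normalized to 57 uM furafylline.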

The nature of experiment [4]: NFAT Signaling Pathway (AID 444).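 Further: carbachol stimulus at about its EC50 of 1 µM final; on the % scale 0 is the no-effect control and ±100 the full control effect.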 The following applies: Jurkat NFAT-bla M1, carbachol, beta-lactamase ratio, 5 h; at 7.69 µM (top of the series) unless noted. In a few lines:
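Jurkat cells with NFAT-driven β-lactamase reporter and co-expressed M1 receptor, stimulated with carbachol (final 1 uM, ~EC50), compound titration, 5 h at 37 °C. CCF4 loaded 1 h at RT; 460/530 nm ratio gave %activity and AC50.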

A short description of experiment [5]: Stat Signaling Pathway (AID 446).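 Further: ME-180 cervical cancer cells given 40 pM IL-6 alongside compound; SIE-controlled beta-lactamase reporter measured as 460/530 nm FRET emission ratio; on the % scale 0 is the no-effect control and ±100 the full control effect.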 The following applies: ME-180 SIE beta-lactamase reporter, IL-6 stimulated, 5 h; at 7.69 µM (top of the series) unless noted. The method, boiled down: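 Compound effects on IL-6-induced STAT reporter activity were measured in ME-180 cells. After overnight culture, cells were co-treated with 40 pM IL-6 for 5 hrs before beta-lactamase substrate loading at room temperature.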

The target in experiment [6] is Glucocorticoid receptor (Homo sapiens) (UniProt P04150). Briefly: GR-EFC Redistribution (AID 451; calls by dose curve; further: potency means the concentration at half of the fitted maximal effect). The conditions noted are these: CHO-K1 GR-EFC translocation, beta-gal luminescence, 2 h. In a few lines: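 CHO-K1 cells expressing nuclear EA and GR-ED fragments of b-gal; compounds titrated up to 46 uM final, 2 h at 37 C. GR nuclear translocation read as complemented b-gal luminescence after 1 h RT detection.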

Experiment [7] concerns the target Mitogen-activated protein kinase 10 (Mus musculus) (UniProt Q61831). Description: JNK3 AlphaScreen Assay (AID 530).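 Further: kinase came from lysate of stimulated human HepG2 cells; signal reports phosphorylation of biotinylated GST-cJun 1-79 at Ser73 with 10 µM ATP; on the % scale 0 is the no-effect control and ±100 the full control effect.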 The following applies: JNK3 lysate, c-Jun phosphorylation; series mostly up to 57.1 µM. In a few lines:
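HepG2 lysate (IL-1b/TNFa pre-activated) + biotin-GST-cJun 1-79 + anti-pSer73 cJun; cpd titration, 15 min RT; ATP 10 uM start; Tris pH 7.6, MgCl2, DTT, vanadate; beads in EDTA buffer; AlphaScreen.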
(In general: Alpha assays give light when donor and acceptor beads are brought close together.)

Experiment [8] deals with 3',5'-cyclic-AMP phosphodiesterase 4B (Homo sapiens) (UniProt Q07343). Description: qHTS Assay for Inhibitors of PDE-IV (AID 607; active means well fitted activation curve with a large enough effect in the main read-out, with a control signal flat, not every such curve was filed as active; further: % of control where 0% means no effect). The following applies: HEK293 ACTOne CNG channel cells, membrane potential fluorescence; series mostly up to 22.9 µM. In a few lines:
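ACTOne HEK293 cells carry a modified cAMP-gated CNG channel and express endogenous PDE4; plated 1000 cells/well, compounds up to 22.9 uM final. Membrane-potential dye fluorescence (ex 535/em 590) was read; parental cells received 10 uM forskolin + 100 uM RO 20-1724.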

The target of experiment [9] is Cytochrome P450 3A4 (Homo sapiens) (UniProt P08684). Description: qHTS Assay for Activators of Cytochrome P450 3A4 (AID 885; active means well fitted curve in the direction sought with a large enough effect; an effect the other way counts as inactive or inconclusive; further: nearly all actives have a fitted effect of over 65% in size). The following applies: recombinant CYP3A4, Luciferin-PPXE luminescence, 60 min; series mostly up to 57.1 µM. In a few lines: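 CYP3A4 activity: Luciferin-PPXE O-dealkylation, 25uM substrate, 200mM KPO4, RT throughout. Read-out is luciferase luminescence; higher values reflect activation.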

Experiment [10] can be described thus: qHTS Assay for Lipid Storage Modulators (AID 1519; calls by dose curve). The conditions noted are these: Drosophila S3 cells, BODIPY lipid droplet/cell ratio, laser cytometry, cells loaded with oleic acid; for activity change, negative = inhibition: at 57.5 µM (top of the series). The method, boiled down:
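Cells seeded at 5,000 per well were treated with compounds over a concentration series and loaded with oleic acid (400 uM, as added). Lipid droplet fluorescence (488 nm excitation, 500-530 nm channel) was read by laser-scanning cytometry and normalized to 20 uM Triacsin C.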
(In qHTS, concentration-response curves come from the screen itself.)

Experiment [11] is described as follows: Primary qHTS for small molecule stabilizers of the endoplasmic reticulum resident proteome: Secreted ER Calcium Modulated Protein (SERCaMP) assay (AID 1508630; active means well fitted curve in the direction sought with a large enough effect; an effect the other way counts as inactive or inconclusive; further: on the % scale 0 is the no-effect control and ±100 the full control effect). The conditions noted are these: SH-SY5Y GLuc-SERCaMP (Gaussia luciferase released on ER calcium loss) secretion, thapsigargin, luminescence; series mostly up to 38.4 µM. The method, boiled down:
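The SH-SY5Y reporter protocol was run at 3 concentrations up to 38.3 uM (primary) or 11 concentrations (follow-up): 16 h compound, 100 nM thapsigargin for 4 h, then extracellular luciferase luminescence.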

For experiment [12], the target named is Cytochrome P450 2C19 (Homo sapiens) (UniProt P33261). Description: qHTS Assay for Inhibitors and Substrates of Cytochrome P450 2C19 (AID 899; active means well fitted curve in the direction sought with a large enough effect; an effect the other way counts as inactive or inconclusive; further: potency means the concentration at half of the fitted maximal effect; nearly all actives have a fitted effect of over 60% in size). The conditions noted are these: recombinant CYP2C19, luciferin-H EGE luminescence; series mostly up to 57.1 µM. In a few lines:
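Signal comes from luciferase acting on luciferin released by CYP2C19-mediated hydroxylation of Luciferin-H EGE, 10uM (KM). Assay mix: 5nM enzyme, 50mM KPO4; 60 min at 37C with NADPH regeneration. Data normalized against 57uM ketoconazole.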

Experiment [13] concerns the target Cytochrome P450 2D6 (Homo sapiens) (UniProt P10635). Description: qHTS Assay for Inhibitors and Substrates of Cytochrome P450 2D6 (AID 891; active means well fitted curve in the direction sought with a large enough effect; an effect the other way counts as inactive or inconclusive; further: potency means the concentration at half of the fitted maximal effect; nearly all actives have a fitted effect of over 60% in size). The conditions noted are these: recombinant CYP2D6, luciferin-ME EGE luminescence; series mostly up to 57.1 µM. The method, boiled down:
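Luminescent read-out of luciferin formed by 5 nM human CYP2D6 demethylating 30 uM Luciferin-ME EGE (Km level) over 60 min at room temperature after NADPH regeneration addition. Data normalized to full inhibition by 1.43 uM quinidine.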

Experiment [14] can be described thus: qHTS Assay for Identification of Small Molecule Agonists for Hypoxia Response Element Signaling Pathway (AID 914; active means well fitted activation curve with a large enough effect in the signal ratio, with a control signal flat, not every such curve was filed as active; the % refers to the signal ratio; further: % of control where 0% means no effect). The following applies: ME-180 (cervical carcinoma) HRE-bla reporter, beta-lactamase ratio, CoCl2, 17 h; activation: stronger effect = higher value. The method, boiled down:
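A beta-lactamase reporter under hypoxia response element control in ME-180 cells served as the system. Compound titrations plus EC50 CoCl2 ran 17 h at 37 degrees Celsius; AC50 values were fitted from %Activity.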

The mark [15] stands for this setting: measured here: cell count channel max response.
Setting [16] is: measured here: lipid channel max response.

The structures appear in SMILES notation. Results filed as inconclusive are left out. The source made the active and inactive calls. Unless noted, the call rests on the fitted dose curve; in most records, active means well fitted curve in either direction with a large enough effect (not every such curve was filed as active); inconclusive means small, poorly fitted or top-dose-only effect, or another doubt; inactive means flat fitted curve, though single readings scatter.

Chain of Cytochrome P450 1A2 (Homo sapiens) (P05177 whole entry, looked up): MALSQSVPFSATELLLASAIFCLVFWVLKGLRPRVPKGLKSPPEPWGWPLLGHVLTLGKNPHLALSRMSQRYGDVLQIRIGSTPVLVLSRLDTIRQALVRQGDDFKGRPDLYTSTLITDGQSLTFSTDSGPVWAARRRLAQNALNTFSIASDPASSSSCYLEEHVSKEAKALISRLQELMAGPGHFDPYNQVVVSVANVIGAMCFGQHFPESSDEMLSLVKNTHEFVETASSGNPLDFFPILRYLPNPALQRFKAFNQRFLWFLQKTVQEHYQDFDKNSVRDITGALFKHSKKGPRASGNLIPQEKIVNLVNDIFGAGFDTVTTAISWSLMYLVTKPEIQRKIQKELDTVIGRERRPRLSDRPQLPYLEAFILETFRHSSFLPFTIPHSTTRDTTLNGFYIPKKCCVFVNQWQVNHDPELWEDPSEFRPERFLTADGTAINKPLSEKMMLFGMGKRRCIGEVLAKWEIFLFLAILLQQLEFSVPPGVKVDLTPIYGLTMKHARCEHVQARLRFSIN
Chain of Glucocorticoid receptor (Homo sapiens) (P04150 whole entry, looked up, the tested form may be a part): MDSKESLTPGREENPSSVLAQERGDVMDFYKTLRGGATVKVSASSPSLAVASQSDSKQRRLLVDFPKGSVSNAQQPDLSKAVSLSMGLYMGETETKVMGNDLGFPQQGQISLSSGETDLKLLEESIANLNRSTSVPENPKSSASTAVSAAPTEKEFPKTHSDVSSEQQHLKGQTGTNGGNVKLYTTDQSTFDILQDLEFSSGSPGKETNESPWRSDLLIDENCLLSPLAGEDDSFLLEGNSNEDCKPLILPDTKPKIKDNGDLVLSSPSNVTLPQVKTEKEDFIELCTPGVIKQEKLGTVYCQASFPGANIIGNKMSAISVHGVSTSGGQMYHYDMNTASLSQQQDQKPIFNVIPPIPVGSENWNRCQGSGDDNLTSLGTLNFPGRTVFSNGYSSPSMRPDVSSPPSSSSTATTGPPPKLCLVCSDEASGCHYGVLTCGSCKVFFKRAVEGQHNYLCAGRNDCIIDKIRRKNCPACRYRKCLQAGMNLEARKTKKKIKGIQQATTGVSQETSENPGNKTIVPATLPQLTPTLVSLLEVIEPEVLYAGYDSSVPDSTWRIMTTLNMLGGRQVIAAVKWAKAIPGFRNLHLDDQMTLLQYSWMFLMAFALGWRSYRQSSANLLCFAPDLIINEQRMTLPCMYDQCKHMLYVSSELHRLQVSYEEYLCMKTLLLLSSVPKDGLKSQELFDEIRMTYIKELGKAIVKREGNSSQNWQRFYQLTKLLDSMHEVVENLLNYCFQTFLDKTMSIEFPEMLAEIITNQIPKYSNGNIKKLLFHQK
Chain of 3',5'-cyclic-AMP phosphodiesterase 4B (Homo sapiens) (Q07343 whole entry, looked up): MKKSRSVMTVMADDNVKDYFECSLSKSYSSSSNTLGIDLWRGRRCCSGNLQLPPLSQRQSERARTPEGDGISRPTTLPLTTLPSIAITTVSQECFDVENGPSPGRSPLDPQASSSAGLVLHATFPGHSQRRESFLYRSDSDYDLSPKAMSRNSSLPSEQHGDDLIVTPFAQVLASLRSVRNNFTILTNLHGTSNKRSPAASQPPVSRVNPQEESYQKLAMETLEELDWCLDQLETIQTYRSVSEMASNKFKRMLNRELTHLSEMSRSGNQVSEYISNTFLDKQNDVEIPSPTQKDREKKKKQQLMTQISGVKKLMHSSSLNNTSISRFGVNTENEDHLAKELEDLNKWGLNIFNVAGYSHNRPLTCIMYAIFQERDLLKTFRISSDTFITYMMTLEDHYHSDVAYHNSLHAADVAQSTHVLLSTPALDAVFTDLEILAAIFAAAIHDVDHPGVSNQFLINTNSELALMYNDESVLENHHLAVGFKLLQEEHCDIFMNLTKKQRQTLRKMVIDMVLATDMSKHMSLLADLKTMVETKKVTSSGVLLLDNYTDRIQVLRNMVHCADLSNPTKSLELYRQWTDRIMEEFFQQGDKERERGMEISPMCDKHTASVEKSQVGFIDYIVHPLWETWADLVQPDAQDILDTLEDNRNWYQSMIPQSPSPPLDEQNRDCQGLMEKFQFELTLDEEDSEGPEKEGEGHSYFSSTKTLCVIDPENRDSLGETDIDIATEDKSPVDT
Chain of Cytochrome P450 3A4 (Homo sapiens) (P08684 whole entry, looked up): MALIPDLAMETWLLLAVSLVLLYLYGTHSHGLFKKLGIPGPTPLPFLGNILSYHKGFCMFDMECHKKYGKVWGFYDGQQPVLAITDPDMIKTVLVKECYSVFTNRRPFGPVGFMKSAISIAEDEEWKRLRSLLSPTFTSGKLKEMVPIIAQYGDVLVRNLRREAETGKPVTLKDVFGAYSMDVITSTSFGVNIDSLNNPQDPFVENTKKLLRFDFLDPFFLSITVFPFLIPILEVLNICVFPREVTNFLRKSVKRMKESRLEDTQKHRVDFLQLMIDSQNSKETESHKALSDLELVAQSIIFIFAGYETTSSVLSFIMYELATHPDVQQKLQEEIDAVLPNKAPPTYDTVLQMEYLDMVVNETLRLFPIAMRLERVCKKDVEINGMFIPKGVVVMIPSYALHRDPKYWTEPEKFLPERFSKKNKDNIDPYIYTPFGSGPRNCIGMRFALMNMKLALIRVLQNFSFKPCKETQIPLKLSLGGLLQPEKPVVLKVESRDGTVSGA
Chain of Lysosomal acid glucosylceramidase (Homo sapiens) (P04062 whole entry, looked up): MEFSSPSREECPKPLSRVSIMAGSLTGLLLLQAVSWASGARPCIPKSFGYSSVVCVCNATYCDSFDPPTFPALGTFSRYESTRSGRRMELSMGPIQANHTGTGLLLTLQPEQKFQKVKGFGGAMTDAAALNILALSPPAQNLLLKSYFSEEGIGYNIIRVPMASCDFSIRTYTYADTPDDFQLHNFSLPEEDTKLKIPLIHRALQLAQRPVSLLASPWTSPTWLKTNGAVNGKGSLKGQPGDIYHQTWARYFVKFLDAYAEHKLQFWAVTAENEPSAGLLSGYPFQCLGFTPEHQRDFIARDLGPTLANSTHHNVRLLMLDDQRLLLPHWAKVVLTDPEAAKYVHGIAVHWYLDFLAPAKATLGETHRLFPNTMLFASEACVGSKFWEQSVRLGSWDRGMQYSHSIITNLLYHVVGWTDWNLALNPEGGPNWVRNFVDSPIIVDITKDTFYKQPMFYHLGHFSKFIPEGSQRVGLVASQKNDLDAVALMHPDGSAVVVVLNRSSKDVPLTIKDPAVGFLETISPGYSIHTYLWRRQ
Chain of Cytochrome P450 2D6 (Homo sapiens) (P10635 whole entry, looked up): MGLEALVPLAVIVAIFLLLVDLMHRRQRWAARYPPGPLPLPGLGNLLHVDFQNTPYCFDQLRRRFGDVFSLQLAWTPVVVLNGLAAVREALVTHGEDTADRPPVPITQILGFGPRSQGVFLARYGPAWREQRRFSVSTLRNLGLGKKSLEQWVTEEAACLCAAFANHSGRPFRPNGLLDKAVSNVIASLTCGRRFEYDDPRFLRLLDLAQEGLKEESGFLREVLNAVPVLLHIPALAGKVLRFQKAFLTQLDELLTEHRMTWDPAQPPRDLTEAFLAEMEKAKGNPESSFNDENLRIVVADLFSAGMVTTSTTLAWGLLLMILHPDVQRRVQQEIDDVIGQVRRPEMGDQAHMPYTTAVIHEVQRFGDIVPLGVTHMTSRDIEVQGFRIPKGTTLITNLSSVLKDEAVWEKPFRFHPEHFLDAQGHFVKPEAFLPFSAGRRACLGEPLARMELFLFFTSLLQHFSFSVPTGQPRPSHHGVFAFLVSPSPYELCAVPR
Chain of Cytochrome P450 2C19 (Homo sapiens) (P33261 whole entry, looked up): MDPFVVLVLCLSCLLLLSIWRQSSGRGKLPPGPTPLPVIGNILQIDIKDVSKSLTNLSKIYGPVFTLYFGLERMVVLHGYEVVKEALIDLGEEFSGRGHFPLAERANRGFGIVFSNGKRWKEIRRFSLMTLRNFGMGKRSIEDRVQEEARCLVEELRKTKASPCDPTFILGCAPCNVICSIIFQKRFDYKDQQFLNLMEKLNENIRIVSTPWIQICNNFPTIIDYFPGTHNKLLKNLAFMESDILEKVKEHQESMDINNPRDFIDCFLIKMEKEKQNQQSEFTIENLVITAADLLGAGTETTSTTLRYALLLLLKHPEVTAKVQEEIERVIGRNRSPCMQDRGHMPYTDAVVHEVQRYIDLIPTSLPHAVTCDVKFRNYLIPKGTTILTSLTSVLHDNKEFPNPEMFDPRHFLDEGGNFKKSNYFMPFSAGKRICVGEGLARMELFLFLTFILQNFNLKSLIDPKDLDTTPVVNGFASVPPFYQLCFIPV

With `Cc1noc(C)c1C(=O)N1CCC2(CCCN(c3ccccc3)C2)CC1`, the Potency in experiment [1] is > 11.4 µM (inactive); in [6] it was > 46 µM (inactive). The activity change, negative = inhibition in [2] is -12.1% (inactive); in experiment [4], -9.55% (inactive); in experiment [10], -0.946% (inactive). Also, the Potency entry in experiment [3], in experiment [8], in [9] and in [11] was “inactive” in each case. Besides, the activity, negative = inhibition in experiment [5] is -1.28% (inactive). Also, in experiment [7], the result was inactive. For the same molecule, the max response in experiment [10] (setting [15]) turned out to be 8.91%; in experiment [10] (setting [16]), 9.27%.

For the molecule `CN(C)c1ncc2ncc(=O)n(Cc3ccc(F)cc3)c2n1`, the Potency in [1] is > 11.4 µM (inactive); in experiment [3], 3.98 µM (active); in [6], > 46 µM (inactive); in experiment [12], 3.16 µM (active). Moreover, the activity change, negative = inhibition in experiment [2] was -9.88% (inactive); in [4], 4.28% (inactive); in [10] it was 2.54% (inactive). Moreover, in experiment [5], the activity, negative = inhibition was -10.9% (inactive). The outcome in experiment [7] was inactive. Also, the Potency entry in experiment [8], in [9] and in [11] was “inactive” throughout. For the same molecule, the max response in [10] (setting [15]) was 6.58%; in experiment [10] (setting [16]), 11.9%.

`CC(=O)N1CCC2(CC1)CCN(C(=O)Nc1cccc(F)c1)CC2`: the values for the Potency in [1], in experiment [6] and in experiment [13] were > 11.4 µM (inactive), > 46 µM (inactive) and 3.16 µM (active), respectively. For the same molecule, the activity change, negative = inhibition in [2] is -10.4% (inactive); in experiment [4], 8.58% (inactive); in experiment [10], 3% (inactive). Besides, the Potency entry in experiment [3], in experiment [8] and in experiment [11] was “inactive” in each case. In [5], the activity, negative = inhibition is -7.06% (inactive). Moreover, in experiment [7], the molecule was classed as inactive. The values for the max response in [10] (setting [15]) and in experiment [10] (setting [16]) were 11% and 16.9%, respectively.

For the molecule `COc1ccccc1CN1CC2(CCN(C(=O)c3cnccn3)CC2)C1`, the Potency is > 11.4 µM (inactive) in experiment [1] and > 46 µM (inactive) in experiment [6]. In addition, the activity change, negative = inhibition in experiment [2] was 2.43% (inactive); in experiment [4], -17.5% (inactive); in experiment [10], 3% (inactive). In addition, the Potency result in experiment [3], in [8], in experiment [9] and in experiment [11] was “inactive” in each case. Further, the activity, negative = inhibition in experiment [5] is -6.42% (inactive). Also, in experiment [7], the outcome was inactive. Further, the max response turned out to be 12% in [10] (setting [15]) and 20.3% in experiment [10] (setting [16]).

On to `COc1ccccc1CN1CC[C@@]2(CCCN(S(C)(=O)=O)C2)C1`, for which the Potency in [1] is > 11.4 µM (inactive); in experiment [6] it was > 46 µM (inactive); in experiment [13] it was 0.316 µM (active). The activity change, negative = inhibition was 1.48% (inactive) in experiment [2], -16.9% (inactive) in [4] and 4.56% (inactive) in experiment [10]. The Potency entry in experiment [3], in experiment [8], in experiment [9] and in experiment [11] was “inactive” throughout. The activity, negative = inhibition in experiment [5] is 5.92% (inactive). The molecule was called inactive in experiment [7]. Besides, the figures for the max response in experiment [10] (setting [15]) and in experiment [10] (setting [16]) were 7.77% and 13.7%, respectively.

Regarding `CC(C)NC(=O)N1CCCC2(CCN(C(=O)c3cc(C(F)(F)F)cc(C(F)(F)F)c3)CC2)C1`, the figures for the Potency in experiment [1] and in [6] were > 11.4 µM (inactive) and > 46 µM (inactive), respectively. The activity change, negative = inhibition was -19.4% (inactive) in experiment [2], 11.4% (inactive) in experiment [4] and -6.13% (inactive) in experiment [10]. The Potency entry in [3], in experiment [8], in experiment [9] and in experiment [11] was “inactive” in each case. Besides, the activity, negative = inhibition in experiment [5] is -13.3% (inactive). For the same molecule, in experiment [7], the call was inactive. Further, the activation in experiment [14] is -9.04% (inactive). The max response is 16.6% in experiment [10] (setting [15]) and 12% in [10] (setting [16]).
